Sampled rows, rich in hits. Any-hit rate of the full collection: about 27%.
CYP2C9 activ: increases human cytochrome P450 2C9 activity; P11712; 1.4% of 96,000 active; AID 1024; activation factor at 5 µM; recombinant CYP2C9, luciferin-H conversion, luminescence; active compounds read high; factor 1 = untreated enzyme, 0 = blocked;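 active means activation factor of 2 or more for CYP2C9 at a 5 µM dose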
Target sequence (P11712 whole entry, looked up): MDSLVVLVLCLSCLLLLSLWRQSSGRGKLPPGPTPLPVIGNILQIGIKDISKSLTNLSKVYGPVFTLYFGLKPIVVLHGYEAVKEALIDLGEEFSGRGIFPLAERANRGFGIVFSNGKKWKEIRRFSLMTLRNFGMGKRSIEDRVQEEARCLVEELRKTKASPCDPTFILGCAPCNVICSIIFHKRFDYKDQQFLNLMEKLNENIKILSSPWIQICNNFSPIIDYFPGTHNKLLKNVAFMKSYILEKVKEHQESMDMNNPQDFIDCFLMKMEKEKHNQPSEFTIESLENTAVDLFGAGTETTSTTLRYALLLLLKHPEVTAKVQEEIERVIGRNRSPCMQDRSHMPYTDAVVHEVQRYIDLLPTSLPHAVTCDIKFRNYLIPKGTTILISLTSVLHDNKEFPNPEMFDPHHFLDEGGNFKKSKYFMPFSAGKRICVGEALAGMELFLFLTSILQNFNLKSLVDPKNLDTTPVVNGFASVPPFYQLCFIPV
CYP2C19 act: increases human CYP2C19 enzyme activity; P33261; recombinant CYP2C19, luciferin-H EGE luminescence; active compounds read high; 0 = fully inhibited enzyme, 1 = untreated enzyme; activation factor at 5 µM; 96,000 tested, under 10 active; AID 1025;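 active means activation factor of at least 2 at 5 µM in the primary screen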
CYP2C19 inhib: blocks human cytochrome P450 2C19; P33261; CYP2C19 Supersomes, luciferin-H EGE luminescence, 30 min; inhibition, % at 5 µM; 21% of 96,000 active; AID 778;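 active means CYP2C19 inhibition above a set limit at 5 µM in the primary screen, cut at about 50% in these data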
CYP2C9 inhib: inhibitors of human CYP2C9; P11712; CYP2C9 Supersomes, luciferin-H conversion, luminescence; inhibition, % at 5 µM; 20% of 96,000 active;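 active means blocking of liver enzyme CYP2C9 beyond about 50% at 5 µM, limit read from the data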
Cav3 T inh: inhibitors of human Cav3.2 T-type calcium channel. 4% of 100,000 active. Cav3.2-expressing cells, Fluo-4 calcium fluorescence FDSS; active compounds read low. B-score at 10 µM. AID 449739;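 active means single-dose well whose peak fluorescence ratio is a statistical outlier from its plate by either plate-standardised score or position-corrected B-score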
Large screens that a line does not name were inactive.

COc1ccccc1Nc1nc(N)nc(CN2CCc3ccccc3C2)n1	none (no result: CYP2C9 activ, CYP2C19 act, CYP2C19 inhib, CYP2C9 inhib)
O=C(CN(c1ccc(F)cc1)S(=O)(=O)c1ccccc1)NCc1ccco1	CYP2C19 inhib 51, CYP2C9 inhib 73
CCOC(=O)N1CCC(NC(=O)c2cc(C(=O)Nc3ccc(OC)c(OC)c3)ccc2CO)CC1	CYP2C9 inhib 64
CCOC(=O)c1sc2cc([N+](=O)[O-])cc(SCC(=O)OC)c2c1N	CYP2C19 inhib 60, CYP2C9 inhib 87
O=C(NCc1ccco1)C1CCN(S(=O)(=O)Cc2ccccc2)CC1	none (no result: CYP2C9 activ, CYP2C19 act, CYP2C19 inhib, CYP2C9 inhib)
COC(=O)c1cc(=O)n2c(-c3ccc(OC)cc3)csc2n1	none
COc1cc2c(cc1OC)C(c1cc3ccccc3oc1=O)=NC(C)(C)C2	none (no result: CYP2C9 activ, CYP2C19 act, CYP2C19 inhib, CYP2C9 inhib)
COc1ccc(-n2c(Cn3c(=O)sc4ccccc43)nnc2SCC(=O)N2CCOCC2)cc1	none
Cc1cccc(-c2nc(CSCC(=O)N3CCN(c4ccccn4)CC3)c(C)o2)c1	none
O=C(CCl)NCc1c(Cl)cccc1-n1cccc1	none
O=C(NCc1cccnc1)c1cnc2sccn2c1=O	none
CCOC(=O)c1sc(C)c2c1NC1(CCCCC1)NC2=O	none
Cc1[nH]c2ccccc2c1C(c1ccccn1)N1CCC(C)CC1 (stereo not given)	none
N#CC1=C(N)Oc2c(ccc3ccccc23)C1c1cccs1 (stereo not given)	CYP2C9 inhib 54.1
CCOC(=O)c1c(C)c(-c2ccccc2)n(CC(=O)N2CCCC2)c1C	CYP2C19 inhib 88
Cc1ccccc1NC(=O)CSc1nc(COc2ccccc2)nc2ccccc12	CYP2C19 inhib 76, CYP2C9 inhib 95
Cc1ccc(C23CC4CC(CC(CC(=O)N5CCOCC5)(C4)C2)C3)cc1	none (no result: CYP2C9 activ, CYP2C19 act, CYP2C19 inhib, CYP2C9 inhib)
O=C(CSC1=NC(=O)C(Cc2ccccc2)C(=O)N1)NC1CCCCC1 (stereo not given)	none
O=C(CN1CCc2ccccc2C1)Nc1ccccc1N1CCCCCC1	CYP2C19 inhib 90, CYP2C9 inhib 73, Cav3 T inh -3.3
CCN(C(=O)c1ccccc1Cl)c1ccccc1	CYP2C19 inhib 62
CCOC(=O)C1=C(C)Nc2nc(SCc3cccnc3)nn2C1c1ccc(OC)cc1 (stereo not given)	CYP2C9 inhib 66
CCOC(=O)c1cc(OC(=O)c2ccccc2)n(-c2ccccc2)n1	none
N#Cc1nc(-c2cccs2)oc1N1CCN(c2ccccc2)CC1	none
COc1ccc2c(c1)CC1c3c(cc4c(c3-2)OCO4)CC[N+]1(C)[O-] (stereo not given)	none (no result: CYP2C9 activ, CYP2C19 act, CYP2C19 inhib, CYP2C9 inhib)
C1=C(c2ccccc2)CCN(c2ncnc3nc[nH]c23)C1	CYP2C19 inhib 53.6 (no result: Cav3 T inh)
O=C(CNS(=O)(=O)c1ccc(Br)s1)NCC1COc2ccccc2O1 (stereo not given)	CYP2C9 inhib 64
CCOC(=O)c1cnc(-c2ccccc2)nc1N(C)C	none
Cc1ccc(NC(=O)CO/N=C(\N)c2nonc2N)cc1	CYP2C19 inhib 70
COc1ccc2oc(=O)c(C(=O)N3CCc4ccccc43)cc2c1	CYP2C9 activ 2.2
COc1ccccc1OCC(=O)Nc1ccc(S(=O)(=O)N2CCCCCC2)cc1	CYP2C19 inhib 86, CYP2C9 inhib 80
Cc1oc(-c2ccc(Cl)cc2)nc1CN1CCCC(C(=O)N2CCN(C(=O)c3ccco3)CC2)C1 (stereo not given)	CYP2C19 inhib 55, CYP2C9 inhib 52
COc1nc2c(C)cccc2cc1-c1noc(-c2ccncc2)n1	CYP2C19 inhib 63 (no result: Cav3 T inh)
CCOC(=O)C1CCN(Cc2nc(-c3ccc(OC)c(OC)c3)no2)CC1	none
CC[C@H]1OC(=O)[C@H](C)[C@@H](O[C@H]2C[C@@](C)(OC)[C@@H](O)[C@H](C)O2)[C@H](C)[C@@H](O[C@@H]2O[C@H](C)C[C@H](N(C)C)[C@H]2O)[C@](C)(OC)C[C@@H](C)C(=O)[C@H](C)[C@@H](O)[C@]1(C)O	none (no result: CYP2C9 activ, CYP2C19 act, CYP2C19 inhib, CYP2C9 inhib)
Cc1nn(-c2ccccc2)c2[nH]c(=O)c(CNCCN3CCOCC3)cc12	none
COc1ccc(C2/C=C\CN(S(=O)(=O)c3ccc(C)cc3)CC(=O)N2Cc2ccc(F)cc2)cc1 (stereo not given)	none (no result: CYP2C9 activ, CYP2C19 act, CYP2C19 inhib, CYP2C9 inhib)
CC(C)CCNC(=O)Cn1c(NCCC(C)C)nc2c1c(=O)n(C)c(=O)n2C	none (no result: CYP2C9 activ, CYP2C19 act, CYP2C19 inhib, CYP2C9 inhib)
C=CCNC(=O)C(=O)NN=C1CCN(C)CC1	none
O=C(CSc1nc(N2CCCCC2)nc(N2CCCCC2)n1)Nc1nccs1	CYP2C9 inhib 67
Cc1nc2ccccc2n1S(=O)(=O)N(C)C	none
Cc1nn(Cc2ccccc2)c(C)c1C(=O)OCC(=O)c1cc(C)n(CC(F)(F)F)c1C	CYP2C19 inhib 53.1
C(=N\n1cnnc1)/c1cn(Cc2ccccc2)c2ccccc12	CYP2C19 inhib 85, CYP2C9 inhib 66
COCCNC(=O)c1ccccc1-c1ccccc1C(=O)O	none

High-throughput results as filed in PubChem BioAssay.
